Screening results (PubChem)
IL1B secr inh – inhibitors of inflammasome signaling (IL-1 beta secretion) | THP-1 LPS/ATP IL-1B secretion, AlphaLISA, 16 h; hits give low values | activity change, % at 57.5 µM | hit rate 4.7% among 360,000 | AID 743279; in the data active = activity change below about -50%; inconclusive = mostly about -30% to -49%
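THP-1 cells pretreated 1 hr with compounds (up to 57.5 uM final), then stimulated with LPS (250 ng/mL final) plus ATP (1.25 mM final); secreted IL-1B measured by AlphaLISA after 16 hr, decreased signal indicating inhibition.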
DT40 TDP1 no CPT – qHTS for Inhibitors of human tyrosyl-DNA phosphodiesterase 1 (TDP1): qHTS in cells in absence of CPT; Potency, µM (titrated, usually from 46.2 µM), inactives show at the highest dose activity change, negative = growth inhibition, usual class: inhibitors; hit rate 15% among 420,000; AID 686978, 2013; DT40 Tdp1-/- hTDP1 cells, no CPT, ATP luminescence, 48 h; also: potency is read from the fitted curve at half-maximal effect; nearly all actives have a fitted effect of over 55% in size
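Camptothecin absent (DMSO only). Human TDP1-complemented DT40 knockout cells, 400 cells/well, 37 °C for minimum 48 hr; ATP measured via CellTiter-Glo, 30 min dark incubation, luminescence.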
TDP1 cell CPT – DT40-hTDP1 cell growth loss with CPT | chicken DT40 Tdp1-/-;hTDP1 cells + 20 nM CPT, ATP luminescence, 48 h | Potency, µM (highest dose often 46.2 µM), for inactives: at the highest dose activity change, negative = growth inhibition, actives largely listed as inhibitors | hit rate 12% among 420,000 | AID 686979; also: potency is read from the fitted curve at half-maximal effect; nearly all actives have a fitted effect of over 55% in size
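Chicken DT40 Tdp1-/- cells complemented with human TDP1, 400 cells/well, exposed to compounds plus 20 nM camptothecin for at least 48 h at 37 C; viability read as ATP content by CellTiter-Glo luminescence.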
HT1080-NT tox – kills 2HG-producing HT-1080-NT fibrosarcoma cells. HT-1080-NT fibrosarcoma viability, CellTiter-Glo ATP luminescence, 48 h. Potency, µM (top dose mostly 46.1 µM), inactives show at the highest dose activity, negative = less viability, hits mostly cytotoxic. hit rate 1.6% among 360,000. AID 686970;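 also: NT is the 2HG producing partner of a matched IDH1 knockdown line; potency is read from the fitted curve at half-maximal effect; 0% = DMSO-treated cells and -100% = media-only wells without cells; nearly all actives have a fitted effect of over 55% in size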
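HT-1080-NT; 750 cells/well; 5% FBS RPMI; 48 h compound, 37 degrees C; CellTiter-Glo luminescence; curve fitting and curve-class assignment.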
HT1080 IDH1KD tx – kills HT-1080 cells with IDH1 knockdown | Potency, µM (top dose mostly 46.1 µM), without a hit: at the highest dose activity, negative = toxicity, most hits filed as cytotoxic | HT-1080 IDH1 knockdown viability, ATP luminescence, 48 h | hit rate 2% among 360,000;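 also: potency is read from the fitted curve at half-maximal effect; 0% = DMSO wells and -100% = cell-free medium wells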
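IDH1KD HT-1080 cells, 750/well, RPMI + 5% FBS; compound pinned after 2 h settling; 48 h, 37 °C; CellTiter-Glo luminescence; % activity normalised to DMSO and no-cell wells; curves fitted, classed by r2 and efficacy.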
The depositor's hits bear a star; i = inactive; ? = inconclusive; / = no result shown; [ ] = another dose, or the depositor's remark. The list is not random: actives were taken first. Their share in the collection is about 19%. Unless noted, calls follow the shape of the dose curve; as a rule, active = well fitted curve in the direction sought with a large enough effect; inconclusive = small, poorly fitted or top-dose-only effect, or another doubt; inactive = no such curve, though single readings can be large; an effect the other way counts as inactive or inconclusive. Unless noted, % is scaled to controls: 0 for no effect and ±100 for the full control effect.

SMILES	IL1B secr inh	DT40 TDP1 no CPT	TDP1 cell CPT	HT1080-NT tox	HT1080 IDH1KD tx
COc1ccc(-c2cc(-c3ccccc3)c(C#N)c(=S)[nH]2)cc1	12.0	-12.5%	1.9%	-1.1%	1.7%
Cc1ccccc1CN1Cc2cccc3c2[C@H](C=CC3)CC1=O	/	10µM*	11.2µM*	/	/
CCOc1ccc2nc(-c3cc(NC(C)=O)ccc3O)sc2c1	8.5	-22.6%	-25.7%	13.4%	4.6%
COc1ccc(Cc2nn3c(-c4cc(OC)c(OC)c(OC)c4)nnc3s2)cc1	-11.9	?	?	-5.2%	5.5%
CCOC(=O)c1sc(N)c(C#N)c1CSc1nnc(C2CCCCC2)n1N	-7.1	-27.7%	?	13.2%	21.9%
CCN1CCN(C(=O)c2ccccc2Nc2ccc(SC(F)F)cc2)CC1	?	-21.8%	-8.6%	-11.0%	-9.4%
CCn1cc(C(=O)NC(C)C)c(=O)c2cc(F)c(N3CCN(C(=O)c4ccco4)CC3)cc21	-7.2	18.4µM*	?	-15.7%	-5.8%
Cc1[nH]c2ccccc2c1CCNC(=O)c1ccc2c(c1[N+](=O)[O-])C(=O)c1ccccc1C2=O	-103.4*	2.91µM*	4.61µM*	-16.5%	?
N#C/C(=C\c1ccc(N2CCOCC2)o1)C(=O)NCC1CCCO1 (configuration not stated)	-5.6	-17.0%	-22.5%	10.1%	17.3%
COc1cc(C(=O)Nc2ccccc2N2CCCCC2)cc(OC)c1OC	-20.1	20.6µM*	?	6.3%	-7.7%
Cc1ccc(S(=O)(=O)N2CCOCC2)cc1C(=O)OCC(=O)NC1CCCC1	-5.8	-4.7%	-10.7%	7.4%	10.0%
CCc1cc2c(N=Nc3c(O)[nH]c4ccccc34)ncnc2s1	11.9	20.6µM*	18.4µM*	-15.6%	-1.4%
CCCNC(=O)c1cn(CC)c2cc(N3CCN(C)CC3)c(F)cc2c1=O	3.3	-1.7%	-1.9%	7.4%	8.6%
Cc1cc2ccccc2cc1CN1CCOCC1	21.5	-5.0%	0.9%	2.0%	-8.1%
CC(C)CNC(=O)C1(C)CCCCCN1C(=O)c1cc(C#N)cs1 (configuration not stated)	-17.4	13.8%	1.8%	2.5%	0.7%
Cc1ccc(NC(=S)N2CCCN(Cc3ccc(F)cc3)C2)c(C)c1	-22.0	20.6µM*	?	-8.7%	-17.2%
COc1ccc(N2CCC(CNC(=O)Nc3ccc(Cl)cc3)C2)cc1 (configuration not stated)	-19.5	18.4µM*	?	-17.8%	-2.5%
CC(C)c1c(C(=O)NCC2(N3CCCCC3)CCCC2)cnn1-c1nccc(-c2ccco2)n1	/	-2.2%	10.9%[9.04 µM]	/	/
Cc1ccc(-c2ccnc(-n3ncc(C(=O)N4CCCCC4c4cccnc4)c3C3CC3)n2)o1 (configuration not stated)	/	-2.9%	15.0%[9.04 µM]	/	/
CCCn1c(=S)[nH]c2cc(C(=O)N3CCCC(C(=O)OCC)C3)ccc2c1=O (configuration not stated)	-15.5	20.6µM*	14.6µM*	?	?
CCCCC1(C)Nc2ccccc2-c2nc3ccccc3n21 (configuration not stated)	-7.6	?	16.4µM*	-3.3%	-2.9%
Cc1cc(/C=N/O)c(C)n1-c1ccc(Br)cc1	0.0	?	0.9%	18.0%	-9.3%
COc1cc(NC(=O)NCCn2nnc3cc(S(=O)(=O)N(C)C)ccc32)cc(OC)c1OC	/	2.8%	-14.8%	/	/
CCOC(=O)C1CCN(C(=O)CN(C)S(=O)(=O)c2ccc3c(c2)c(=O)n(C)c(=O)n3C)CC1	37.4	-21.5%	2.8%	6.7%	9.6%
Cc1ccc(NC(=O)CSCn2nnc3c(=O)[nH]c(Cc4ccc(F)cc4)nc32)c(C)c1	/	-11.9%	-16.3%	/	/
SMILES	IL1B secr inh	DT40 TDP1 no CPT	TDP1 cell CPT	HT1080-NT tox	HT1080 IDH1KD tx
CN(C)c1ccc(NC(=O)C[n+]2ccccc2)cc1	11.8	8.1%	-2.8%	9.0%	9.0%
COc1cc2ccccc2cc1C(=O)Nc1nccs1	-1.0	?	14.6µM*	-18.3%	-15.2%
Cc1ccc(N2CCC3CC2c2cc(-c4ccc(C(F)(F)F)cc4)ccc23)cc1 (configuration not stated)	48.5	16.4µM*	?	0.0%	3.7%
CC(=O)Nc1coc2ccc(Br)cc12	26.0	?	?	-3.5%	-8.7%
N#C/C(=C/c1ccc(N2CCCCCC2)o1)c1ccc(Cl)cc1	-101.5*	18.4µM*	14.6µM*	5.62µM*	2.24µM*
c1ccc(-n2cnnc2SCc2nc3ccccc3s2)cc1	10.9	-23.9%	1.8%	3.7%	1.3%
COc1ccc(Cl)cc1N1C(=O)/C(=C/c2sccc2C)N=C1SCC(=O)NC1CC1	-69.9*	16.4µM*	?	-20.2%	-20.5%
Cc1cccc(C(O)c2ncc(-c3ccc(Cl)cc3)[nH]2)c1C (configuration not stated)	-7.1	?	?	?	?
Nc1nc(Nc2ccccc2)nc(NCc2ccco2)c1[N+](=O)[O-]	-15.0	?	?	-4.9%	-8.6%
COc1ccc(Oc2nc3c(c(=O)n(C)c(=O)n3C)n2Cc2ccccc2Cl)cc1	/	13µM*	?	/	/
COc1ccc(CCNC(=O)Nc2nnc([C@H]3C[C@H](O)[C@@H](CO)O3)s2)cc1OC	26.1	-10.3%	-22.9%	28.8%	4.0%
Cc1ncc2c(c1CNC(=O)c1ccc3c(c1)OCO3)CCN(C(=O)c1cccc(-n3cccn3)c1)C2	/	-22.1%	0.3%[9.04 µM]	/	/
Cc1c2ccncc2cc2c1[nH]c1ccccc12	-96.5*	6.51µM*	5.8µM*	18.4µM*	13µM*
COc1ccc(C2/C=C\CN(C(=O)Nc3ccc(C(F)(F)F)cc3)CC(=O)N2Cc2ccc(F)cc2)cc1 (configuration not stated)	0.0	13µM*	14.6µM*	?	?
CN(Cc1ccccn1)C(=O)c1cc(COc2ccc(F)c(F)c2)on1	-14.3	?	18.4µM*	0.3%	-2.5%
Cc1cc(N(C)C)ccc1/C=C/c1ccnc2ccccc12	/	7.94µM*	11.2µM*	/	/
O=c1nccc(N/N=C/c2ccccc2O)[nH]1	47.2	0.326µM*	0.231µM*	1.16µM*	?
COc1ccc(C2NC(=O)c3ccccc3N2)cc1OC (configuration not stated)	2.8	-21.0%	-20.6%	-0.9%	2.7%
O=C(Nc1ccncc1)c1ccc(C(=O)Nc2ccncc2)cc1	9.0	-27.8%	-27.7%	10.2%	3.4%
Cc1cc(N)n(-c2ncnc3scc(-c4ccc(Cl)cc4)c23)n1	32.2	-20.7%	-0.7%	0.9%	3.6%
Cc1ccsc1C(=O)OCC(=O)Nc1cccc(S(=O)(=O)N2CCOCC2)c1	-0.7	4.5%	9.0%	4.7%	-0.1%
